H9c2 protect: myocardial damage modulation in H9c2 cells; protection from H2O2 cell death, % at 20 µM; AID 588492; H9c2 cardiomyocytes, H2O2 injury protection, ATPLite, 2 h; 0.63% of 360,000 active;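 active = compounds giving at least 50% protection of heart cells from peroxide-induced death in the single-dose screen, raw or plate-pattern-corrected value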
iPSC survival up: enhancers of human iPSC single-cell survival. survival enhancement, % at 20 µM. 0.044% of 360,000 active. AID 602274. hiPSC single-cell survival, ATPlite luminescence; 100% = ROCK inhibitor wells, 0% = DMSO; in the data active = survival enhancement above about 18%;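 note: cells exposed to compounds for 16 hours before the ATP read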
CRFBP-R2 agonist: agonists of human CRF-binding protein/CRF-R2 receptor complex. AID 588473. activation, % at 13.2 µM. 0.46% of 350,000 active. HEK293 CRF-R2/CRF-BP, calcium dye fluorescence (FLIPR); percent of saturating CRF peptide response;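 active = activation of at least 50%, plus an integration ratio under a set limit after plate pattern correction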
TAG inh: reduces triacylglycerol accumulation in H9c2 cells | 0.66% of 230,000 active | Nile Red lipid (TAG) fluorescence; cells loaded with 200 µM oleic acid | inhibition, % at 12.5 µM;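 active = pattern-corrected inhibition of lipid staining of at least 50% with the nuclear-stain viability signal not falling by more than 50%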
CRFR2-BP antag: antagonists of CRF-binding protein/CRF-R2 receptor complex; HEK293 CRF-R2/CRF-BP, CRF-induced calcium fluorescence; inhibition, % at 11.8 µM; 0.59% of 350,000 active; AID 588475;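 active = inhibition of the ligand-induced calcium signal above about 50% at the single tested concentration, limit read from the data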
SKN-1 block: C. elegans SKN-1 inhibition | C. elegans VP596 Pgst-4::GFP/RFP ratio, acrylamide-induced, 24 h | inhibition, % at 21.8 µM | 0.49% of 360,000 active;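 active = interference check ratio from 0.5 to 1.5 plus GFP to RFP signal ratio inhibition reaching or exceeding a fixed threshold, cut at about 30% in these data, passing the limit was not always enough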
Large screens that a line does not name were inactive. Shown are actives, neighbours in structure and some others; about 2.5% of the full set was active somewhere.

COc1ccc(C(=O)N2CCN(C(=O)c3cc(OC)c(OC)c(OC)c3)CC2)cc1	none
CC1(c2ccccc2)NC(=O)N(CC(=O)Nc2cccc(/C=C/c3ccccn3)c2)C1=O (stereo unspecified)	H9c2 protect 68.2
COC(=O)c1ccc(COC(=O)Cc2n[nH]c(=O)c3ccccc23)cc1	none
CCOc1ccccc1N(CC(=O)N1CCOCC1)S(=O)(=O)c1ccccc1	CRFBP-R2 agonist 291
COc1cc(C(=O)Nc2cc(-c3ccccc3)[nH]n2)cc(OC)c1OC	none (no result: TAG inh)
Cc1nc(CNS(=O)(=O)c2ccc3ccccc3c2)cs1	CRFR2-BP antag 65
Cc1c(N=C2N=C(NC(=O)c3ccc(F)cc3)c3ccccc32)c(=O)n(-c2ccccc2)n1C	CRFBP-R2 agonist 65
O=c1c2ccccc2nc(SCc2ccccc2)n1Cc1ccco1	none
O=C(NCc1ccc2c(c1)CCO2)Nc1ccccc1	none
COc1ccc(NCc2nn(CC(=O)c3ccc(Br)cc3)c3[n+]2CCCCC3)cc1	none
Nc1c2ccccc2nc2ccccc12	TAG inh 54
COc1ccc(-c2nc(-c3cccs3)no2)cc1	SKN-1 block 38.2
CCOC(=O)C1=NN(C(=O)c2ccc(OC)cc2)C(O)(c2ccc(Cl)cc2)C1 (stereo unspecified)	CRFBP-R2 agonist 79.9
O=C(NCc1cccnc1)c1ccc(-c2ccc(F)c(F)c2)c2ccoc12	none (no result: CRFBP-R2 agonist, CRFR2-BP antag)
C[C@H](CO)N1C[C@H](C)[C@@H](CN(C)S(=O)(=O)c2cccs2)Oc2ccc(NC(=O)Nc3ccccc3)cc2C1=O	H9c2 protect 67.5
COc1cc(C(O)c2nc(-c3csc4ccccc34)cs2)ccc1F (stereo unspecified)	none (no result: CRFBP-R2 agonist, CRFR2-BP antag)
O=C(c1ccc(N2CN(C(=O)c3ccco3)c3nc4ccccc4nc32)cc1)N1CCOCC1	H9c2 protect 72 (no result: TAG inh)
COc1ccccc1-n1cc2ccc([N+](=O)[O-])cc2n1	none
Cc1cccc(N2CCN(C(=O)CCC(=O)N3CCOc4ccc(Cl)cc43)CC2C)c1 (stereo unspecified)	none
Cc1nn(C)c(C(=O)N/N=C/c2cccc(Oc3ccccc3)c2)c1Br	CRFBP-R2 agonist 58
COc1cc2cc3c(N)c(C(=O)NCc4ccco4)sc3nc2cc1OC	H9c2 protect 58.3
Nc1nc(Nc2ccccc2Cl)cc(=O)[nH]1	CRFR2-BP antag 100 (no result: TAG inh)
O=C(CSc1ccc(-c2ccncc2)nn1)N1CCN(c2ccccc2)CC1	CRFR2-BP antag 63
CSCCC(C(=O)NCc1ccccc1)n1c(C2CCN(C(C)=O)CC2)nc2ccccc21 (stereo unspecified)	none (no result: H9c2 protect, iPSC survival up, CRFBP-R2 agonist, TAG inh, CRFR2-BP antag)
CC(CNC(=O)C1CCCN(S(=O)(=O)N2CCOCC2)C1)c1ccccc1 (stereo unspecified)	none (no result: TAG inh)
COc1ccc(CN2C[C@@H](CO)O[C@@H](n3cnc4c(NC5CC5)ncnc43)C2)cc1	none (no result: CRFBP-R2 agonist, CRFR2-BP antag)
CC1CC(C)CN(C(C(=O)NC2CCCCC2)c2cc3ccccc3o2)C1 (stereo unspecified)	none (no result: CRFBP-R2 agonist, TAG inh, CRFR2-BP antag)
COCCNC(=O)c1nn2c(C(F)(F)F)cc(-c3ccccc3)nc2c1Cl	none
O=C(c1cccc(F)c1)N1CCN(c2cccc(C(F)(F)F)c2)CC1	SKN-1 block 38.6
Oc1ccccc1C=NCCN1CCN(CCN=Cc2ccccc2O)C1c1ccccc1O (stereo unspecified)	CRFR2-BP antag 66
Cn1nc(C(C)(C)C)cc1C(=O)N1CCCC(c2cc(C(=O)NCc3ccccc3)no2)C1 (stereo unspecified)	none (no result: CRFBP-R2 agonist, CRFR2-BP antag)
CCCC(=O)N1CCC1(C)C(=O)Nc1ccc(OC)c(OC)c1 (stereo unspecified)	none (no result: CRFBP-R2 agonist, CRFR2-BP antag)
O=C(Cn1nc(CNc2ccc(Cl)cc2)[n+]2c1CCCCC2)c1ccc(Br)cc1	CRFR2-BP antag 55 (no result: TAG inh)
CC(C)(C)NC(=O)c1ccc(NC(=O)CSc2ccccc2)cc1	none
CCN(CC)C(=O)c1c[nH]c2ccc(S(=O)(=O)Nc3cc(C)cc(C)c3)cc2c1=O	CRFBP-R2 agonist 125
O=C(NC1CCCC1)C1CCC(CNS(=O)(=O)c2ccc(F)cc2)CC1 (stereo unspecified)	CRFR2-BP antag 88.9 (no result: TAG inh)
COc1ccc(C2=Nn3c(nnc3-c3ccco3)SC2)cc1	CRFR2-BP antag 68 (no result: TAG inh)
CC(C)C[C@H]1CN=C(Nc2ccccc2)N1CC1CCC(C(C)(C)C)CC1 (stereo partly specified)	TAG inh 59.5
CCOC1CCCc2oc(-c3ccc(OC)cc3)c(C(=O)NCCCCO)c21 (stereo unspecified)	none (no result: H9c2 protect, CRFBP-R2 agonist, TAG inh, CRFR2-BP antag)
O=C(/C=C/c1ccco1)Nc1nc(-c2ccccc2)cs1	SKN-1 block 51 (no result: TAG inh)
COc1ccc(C2NCCc3c2[nH]c2ccccc32)cc1CN1CCc2cc(OC)c(OC)cc2C1C (stereo unspecified)	none
Cc1ccc(S(=O)(=O)NCCn2nc(C)nc2C)cc1	none (no result: TAG inh)
COc1cc([N+](=O)[O-])cc(/C=N/NC(=O)c2ccc(C)nc2)c1O	H9c2 protect 62.4
CC12CCC=CC1=C(C=O)C1C2CCC2(C)C(O)CCC12 (stereo unspecified)	none
COc1ccc(C(C(=O)NCc2ccccc2)N(Cc2ccco2)C(=O)c2snc(C(N)=O)c2N)cc1OC (stereo unspecified)	none (no result: TAG inh)
c1ccc(CNc2ncnc3c2cnn3-c2ccccc2)cc1	none (no result: TAG inh)
Fc1ccc(Br)cc1C1C=C(c2ccc(Br)cc2)Nc2ncnn21 (stereo unspecified)	CRFBP-R2 agonist 102 (no result: TAG inh)
O=[N+]([O-])c1ccc(COc2ccc(CN3CCCC3)cc2)cc1	SKN-1 block 60.0
Oc1ccc(C[C@H]2CNC(=S)N2CC2CCCN2C[C@H](Cc2ccccc2)N2C[C@H](Cc3ccc(O)cc3)N(CC3CCCCC3)C2=S)cc1 (stereo partly specified)	none (no result: CRFBP-R2 agonist, TAG inh, CRFR2-BP antag)
COc1ccccc1-c1nnc(Nc2nc3c(OC)cccc3s2)o1	TAG inh 66.7, CRFR2-BP antag 52.9
CCn1c(SCC(=O)NC2CCCCC2)nnc1-c1ccccc1F	none (no result: TAG inh)
O=C(N/N=C/c1cn(-c2ccccc2)nc1-c1cccs1)c1ccncc1	H9c2 protect 53.6
CC(=O)Nc1ccc(N2C(=O)c3cccc4c(O)ccc(c34)C2=O)cc1	CRFBP-R2 agonist 200.7 (no result: TAG inh)
COC(=O)c1ccccc1-c1c2ccc(=N)cc-2oc2cc(N)ccc12	CRFBP-R2 agonist 176
COc1ccc2[nH]c(=O)c(CN(Cc3cccs3)S(=O)(=O)c3cccc4nsnc34)cc2c1	H9c2 protect 73 (no result: TAG inh)
COc1ccc(C(=O)NC(=S)NCCO)cc1Br	none (no result: TAG inh)
CCc1ccc(-c2cc3c(=O)n(CC(=O)NCCCN4CCC(Cc5ccccc5)CC4)nc(C)n3n2)cc1	CRFR2-BP antag 100.8 (no result: TAG inh)
COc1cccc2ccc(CC(O)(c3ccccc3)c3ccccc3)nc12	CRFR2-BP antag 58
FC(F)Oc1ccc(C2N=C(c3ccccc3)NO2)cc1 (stereo unspecified)	SKN-1 block 34 (no result: TAG inh)
CC(C)NC(=O)c1cc(C2CCCCN2S(=O)(=O)c2cccc3cccnc23)on1 (stereo unspecified)	none (no result: CRFBP-R2 agonist, CRFR2-BP antag)

Assay outcomes deposited in PubChem by Sanford-Burnham Center for Chemical Genomics.
